TRHR agonist: qHTS for Small Molecule Agonists and Allosteric Enhancers of Human TRH Receptor: Primary Screen for Agonists | Thyrotropin-releasing hormone receptor (Homo sapiens), P34981 | TRHR cells, calcium flux fluo-8, FDSS agonist mode | activation, % at 2 µM | hit rate 0.18% among 360,000 | AID 493084, 2011; in the data active = activation above about 30%
Target sequence (P34981 whole entry, looked up): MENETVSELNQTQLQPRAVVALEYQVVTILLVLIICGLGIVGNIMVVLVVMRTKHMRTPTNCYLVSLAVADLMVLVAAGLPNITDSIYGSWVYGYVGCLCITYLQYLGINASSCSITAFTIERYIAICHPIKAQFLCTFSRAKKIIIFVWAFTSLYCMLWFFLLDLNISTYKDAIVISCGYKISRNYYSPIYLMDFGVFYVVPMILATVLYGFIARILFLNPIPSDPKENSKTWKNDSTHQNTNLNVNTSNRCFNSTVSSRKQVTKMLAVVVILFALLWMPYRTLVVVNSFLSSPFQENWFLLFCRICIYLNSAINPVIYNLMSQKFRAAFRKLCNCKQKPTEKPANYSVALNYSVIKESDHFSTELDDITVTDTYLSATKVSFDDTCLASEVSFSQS
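Fluo-8-loaded TRHR cells; 10 s baseline, compound added, kinetic Ca2+ fluorescence read 1/s, agonist mode.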
TRPML1 blocker: qHTS for Inhibitors of the Human Mucolipin Transient Receptor Potential 1 (TRPML1); Mucolipin-1 (Homo sapiens), Q9GZU1; TRPML1-inducible cells, Ca2+ dye fluorescence, FDSS; hits give low values; inhibition of EC80 agonist-evoked calcium signal; activity change, negative = inhibition, % (no concentration beside the values); hit rate 0.02% among 390,000; in the data active = activity change below about -50%;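 also: stimulus is agonist 54-4 at its EC80 concentration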
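Calcium fluorescence in TRPML1-DL cells induced overnight with Tet: a 110 s read after compound pin addition, then a 110 s antagonist read after challenge with 54-4 at 4 uM final (EC80).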
TRHR enhancer: qHTS for Small Molecule Agonists and Allosteric Enhancers of Human TRH Receptor: Primary Screen for Enhancers; Thyrotropin-releasing hormone receptor (Homo sapiens), P34981; TRHR cells, fluo-8 calcium fluorescence, EC20 TRH enhancement; enhancement, % at 2 µM; hit rate 0.66% among 360,000; in the data active = enhancement above about 30%
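TRHR-expressing cells loaded with fluo-8 calcium dye were read kinetically (ex 480/em 530) during compound addition, then stimulated with an EC20 of TRH (10 nM final). Enhancement of the Gq-mediated intracellular calcium response was scored.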
TRPV1 agonist: HTS Assay for Compounds that Act as Agonists of the Vanilloid Receptor 1. Transient receptor potential cation channel subfamily V member 1 (Homo sapiens), Q8NER1. TRPV1-expressing cells, Fluo-8 calcium influx, agonist mode. activation, % at 8.33 µM. hit rate 0.19% among 320,000. AID 540275, 2011; in the data active = activation above about 80%
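TRPV1-expressing cells were cultured overnight at 35.5C and loaded with Fluo-8 calcium dye for 40 to 90 min at room temperature. After a 10 s baseline, compound was added and calcium influx was read kinetically for 3 min (ex 480/em 520 nm).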
TRPV1 potentiator: HTS Assay for Compounds that Act as Potentiators of the Vanilloid Receptor 1. TRPV1-expressing cells, Fluo-8 calcium influx, capsaicin EC20 potentiation. potentiation, % at 8.33 µM. hit rate 0.02% among 320,000. AID 540277, 2011; in the data active = potentiation above about 80%
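Fluo-8 calcium influx in TRPV1-expressing cells, kinetic read (ex 480/em 520 nm). Compound added and read 3 min for agonist activity, followed by capsaicin at EC20 final and 2 min further read for enhancement.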
TRPML1 ag: qHTS for Agonists of the Human Mucolipin Transient Receptor Potential 1 (TRPML1); AID 624414, 2012; TRPML1-expressing cells, Ca2+ dye fluorescence, FDSS; hit rate 0.12% among 410,000; activation, % (no concentration beside the values); Mucolipin-1 (Homo sapiens), Q9GZU1; in the data active = activation above about 50%
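Calcium fluorescence on an FDSS kinetic reader gave the read-out. Tet-induced TRPML1-DL cells were plated overnight, dye-loaded (Ca8 with quencher, 45-90 min, room temperature, dark), then read 110 s after compound addition, and again 110 s after 4uM final 54-4 (EC80).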
Hits are given with their value. Shown are actives, neighbours in structure and some others; about 0.99% of the full set was active somewhere.

Screening COc1cc(C2NC(=S)NC(c3ccccc3)=C2C(C)=O)cc(Cl)c1OCC(=O)O (stereo not given) returned TRHR agonist inactive, TRPML1 blocker inactive, TRHR enhancer inactive, TRPV1 agonist inactive, TRPV1 potentiator inactive and TRPML1 ag inactive.
`O=C1CCc2cc(-c3csc(-c4ccc(O)cc4)n3)ccc2N1` gave TRPML1 ag inactive.
Screening CCc1cc(=O)oc2cc(O[C@@H]3O[C@H](CO)[C@@H](O)[C@H](O)[C@H]3O)c(Cl)cc12 returned TRHR agonist inactive, TRPML1 blocker inactive, TRHR enhancer 33, TRPV1 agonist inactive, TRPV1 potentiator inactive and TRPML1 ag inactive.
Cc1cccc(N2C(=O)c3cccc4cccc(c34)C2=O)c1 was read as TRHR agonist inactive, TRHR enhancer inactive, TRPV1 agonist inactive and TRPV1 potentiator inactive.
Cn1cc(CN2CCN(CCO)CC2)c(-c2ccc(Oc3ccccc3)cc2)n1 was read as TRHR agonist inactive, TRPML1 blocker inactive, TRHR enhancer inactive, TRPV1 agonist inactive, TRPV1 potentiator inactive and TRPML1 ag inactive.
`CC1N(C(=O)N(C)C)CCN1S(=O)(=O)c1ccccc1` (stereo not given) gave TRHR agonist inactive, TRPML1 blocker inactive, TRHR enhancer 36, TRPV1 agonist inactive, TRPV1 potentiator inactive and TRPML1 ag inactive.
For Cc1ccc(C2NC(=O)c3ccccc3N2)s1 (stereo not given) the results were TRHR agonist inactive, TRPML1 blocker inactive, TRHR enhancer 35, TRPV1 agonist inactive, TRPV1 potentiator inactive and TRPML1 ag inactive.
Screening COc1ccc(/C=C2\SC(=S)N(c3cccnc3)C2=O)cc1 returned TRHR agonist inactive, TRPML1 blocker inactive, TRHR enhancer inactive, TRPV1 agonist inactive, TRPV1 potentiator inactive and TRPML1 ag inactive.
Cc1ccc(C)c(S(=O)(=O)c2cn(C)c3cc(N4CCCCC4C)c(F)cc3c2=O)c1 (stereo not given) was read as TRHR agonist inactive, TRPML1 blocker inactive, TRHR enhancer 37 and TRPML1 ag inactive.
`CCOC(=O)C1C(=O)C=C(/C=C/c2ccc(N(C)C)cc2)CC1c1ccccc1` (stereo not given) gave TRHR agonist 73, TRPML1 blocker inactive, TRHR enhancer inactive, TRPV1 agonist inconclusive, TRPV1 potentiator inactive and TRPML1 ag inconclusive.
`COc1ccc(CCNc2oc(-c3ccccc3OC)nc2C#N)cc1` gave TRHR agonist inactive, TRPML1 blocker inactive, TRHR enhancer inactive, TRPV1 agonist inactive, TRPV1 potentiator inactive and TRPML1 ag inactive.
CSCc1ccc(C(=O)N2CCCC(Nc3ccc4c(c3)OCCO4)C2)o1 (stereo not given) was read as TRHR agonist inactive, TRPML1 blocker inactive, TRHR enhancer inactive, TRPV1 agonist 91, TRPV1 potentiator inactive and TRPML1 ag inactive.
For OC(COc1ccccc1)CN1CCN(Cc2ccc3c(c2)OCO3)CC1 (stereo not given) the results were TRHR agonist inactive, TRPML1 blocker inactive, TRHR enhancer inactive, TRPV1 agonist inactive, TRPV1 potentiator inactive and TRPML1 ag inactive.
Screening CCOc1ccc(NC(=O)CN(C)C(=O)CCCn2c(=O)oc3ccccc32)cc1OCC returned TRHR agonist inactive, TRPML1 blocker inactive, TRHR enhancer 38, TRPV1 agonist inactive, TRPV1 potentiator inactive and TRPML1 ag inactive.
For Cc1ccc(/C=C/C2=NN(C)C(=O)CC2)cc1 the results were TRHR agonist inactive, TRPML1 blocker inactive, TRHR enhancer 30, TRPV1 agonist inactive, TRPV1 potentiator inconclusive and TRPML1 ag inactive.
For COc1cc(OC)c(/C=C/c2ccc3ccccc3[n+]2[O-])c(OC)c1 the results were TRPML1 ag inactive.
Screening COc1ccccc1NC(=O)CCN1C(=O)C2CC=CCC2C1=O (stereo not given) returned TRHR agonist inactive, TRPML1 blocker inactive, TRHR enhancer 35, TRPV1 agonist inactive, TRPV1 potentiator inactive and TRPML1 ag inactive.
CCOC(=O)c1sc(-c2ccccc2)cc1NC(=O)Nc1ccccc1 was read as TRHR agonist inactive, TRPML1 blocker inactive, TRHR enhancer inactive, TRPV1 agonist 88, TRPV1 potentiator inactive and TRPML1 ag inactive.
`CCCCOc1ccc(C(=O)NCC(=O)NCCOc2ccc(C)cc2)cc1` gave TRHR agonist inactive, TRPML1 blocker inactive, TRHR enhancer 32, TRPV1 agonist inactive, TRPV1 potentiator inactive and TRPML1 ag inactive.
Cc1cccc(Cn2nnc3ccccc32)c1O was read as TRHR agonist inactive, TRPML1 blocker inactive, TRHR enhancer inactive, TRPV1 agonist inactive, TRPV1 potentiator inactive and TRPML1 ag inactive.
Screening CC(=O)N1CCN(c2ncnc3sc(-c4ccccc4)cc23)CC1 returned TRHR agonist inactive, TRPML1 blocker inactive, TRHR enhancer 40, TRPV1 agonist inactive, TRPV1 potentiator inactive and TRPML1 ag inactive.
Screening CC(C)C(=O)Nc1sc2c(c1C(N)=O)CCN(Cc1ccccc1)C2 returned TRHR agonist inactive, TRPML1 blocker inactive, TRHR enhancer inactive, TRPV1 agonist inactive, TRPV1 potentiator inactive and TRPML1 ag inactive.
Screening Cc1ccc(S(=O)(=O)N2CCN(c3nc(-n4cncn4)nc4ccccc34)CC2)cc1 returned TRPML1 ag inactive.
`C=CCNC(=O)c1sc(-c2ccccc2)nc1C` gave TRHR agonist inactive, TRPML1 blocker inactive, TRHR enhancer 39, TRPV1 agonist inconclusive, TRPV1 potentiator inactive and TRPML1 ag inactive.
CCN(CC)c1cccc(OC2=NS(=O)(=O)c3ccccc32)c1 was read as TRHR agonist inactive, TRPML1 blocker inactive, TRHR enhancer 37, TRPV1 agonist inactive, TRPV1 potentiator inactive and TRPML1 ag inactive.
Cc1cc(C)c(C(=O)N2CCCC(Nc3ccc(C)c(C)c3)C2)o1 (stereo not given) was read as TRHR agonist inactive, TRPML1 blocker inactive, TRHR enhancer inactive, TRPV1 agonist 97, TRPV1 potentiator inactive and TRPML1 ag inactive.
For CCCCCCC1CCC(C(=O)Nn2c(C)nc3ccccc3c2=O)CC1 (stereo not given) the results were TRHR agonist inactive, TRPML1 blocker inactive, TRHR enhancer inactive, TRPV1 agonist inactive, TRPV1 potentiator inactive and TRPML1 ag inactive.
For O=C(c1ccc(Br)s1)N1CCN(Cc2ccc3c(c2)OCO3)CC1 the results were TRHR agonist inactive, TRPML1 blocker -51, TRHR enhancer inactive, TRPV1 agonist inconclusive, TRPV1 potentiator inactive and TRPML1 ag inactive.

Assay outcomes deposited in PubChem BioAssay by National Center for Advancing Translational Sciences (NCATS).
